Jurkat NFkB inh: inhibitors of induced NF-kB luciferase reporter, primary screen, TCR NF-kB activation inhibitor project, cell-based, luminescence, uHTS. AID 435003, 2010. hit rate 0.53% among 330,000. Jurkat, PMA/ionomycin-induced NF-kB luciferase reporter. inhibition, % at 4 µM; in the data active = inhibition above about 50%
697 NFkB inh: inhibitors of PMA/ionomycin-induced NF-kB reporter, 697 cells, primary screen, B-cell NF-kB inhibitor project, cell-based, luminescence, uHTS; 697 B-cell NF-kB luciferase reporter, 16 h; inhibition, % at 4 µM; hit rate 0.33% among 330,000; in the data active = inhibition above about 35%
aSyn UTR inh: MLPCN primary screen, SNCA 5' untranslated region | inhibition, % (tested at 7.5 µM) | hit rate 0.82% among 300,000 | alpha-synuclein 5'UTR reporter, inhibitor activity; in the data active = inhibition above about 60%; inconclusive = no clear call, values can overlap the other calls;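 note: H4 neuroglioblastoma cells stably carrying SNCA 5'UTR luciferase fusion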
Mdm2 MdmX PPI: inhibitors of human Mdm2-MdmX association, primary screen, cell-based, luminescence, split luciferase, SaOS-2, uHTS; hit rate 3% among 330,000; AID 485346, 2010; inhibition, % at 8 µM; Protein Mdm4 (Homo sapiens) + E3 ubiquitin-protein ligase Mdm2 (Homo sapiens), …; SaOS-2 split-luciferase Mdm2/MdmX complementation;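 active = inhibition of at least 50% at 8 µM in the primary screen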
Target sequence (O15151 whole entry, looked up): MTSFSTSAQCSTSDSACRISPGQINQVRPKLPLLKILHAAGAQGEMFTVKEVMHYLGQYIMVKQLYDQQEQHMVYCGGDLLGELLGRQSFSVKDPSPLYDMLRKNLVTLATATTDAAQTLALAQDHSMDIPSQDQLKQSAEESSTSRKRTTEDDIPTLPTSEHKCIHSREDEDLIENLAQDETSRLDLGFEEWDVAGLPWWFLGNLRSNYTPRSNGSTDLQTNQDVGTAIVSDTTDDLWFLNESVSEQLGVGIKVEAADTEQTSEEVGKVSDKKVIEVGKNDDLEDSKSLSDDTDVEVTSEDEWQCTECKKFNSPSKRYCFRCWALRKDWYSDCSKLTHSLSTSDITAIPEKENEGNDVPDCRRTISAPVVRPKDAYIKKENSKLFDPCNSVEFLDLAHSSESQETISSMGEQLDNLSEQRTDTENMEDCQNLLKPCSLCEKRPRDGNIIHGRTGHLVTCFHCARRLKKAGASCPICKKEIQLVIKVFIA
Target sequence (Q00987 whole entry, looked up): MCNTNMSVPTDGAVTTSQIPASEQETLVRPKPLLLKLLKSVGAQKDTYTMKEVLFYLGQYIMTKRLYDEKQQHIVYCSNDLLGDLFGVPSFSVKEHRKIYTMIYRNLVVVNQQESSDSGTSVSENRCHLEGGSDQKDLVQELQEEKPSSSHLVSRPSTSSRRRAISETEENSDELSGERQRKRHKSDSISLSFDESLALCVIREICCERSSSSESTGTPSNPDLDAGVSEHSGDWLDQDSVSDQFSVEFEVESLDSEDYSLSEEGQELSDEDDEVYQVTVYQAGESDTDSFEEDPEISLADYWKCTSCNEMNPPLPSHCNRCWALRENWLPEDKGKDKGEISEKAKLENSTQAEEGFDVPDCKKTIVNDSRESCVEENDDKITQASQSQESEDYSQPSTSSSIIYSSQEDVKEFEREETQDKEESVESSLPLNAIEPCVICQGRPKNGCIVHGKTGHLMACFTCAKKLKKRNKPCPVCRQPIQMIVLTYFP
KLF5 inhibitor: KLF5 expression inhibitors, primary screen, DLD-1 cells, luminescence; AID 1700, 2009; DLD-1 KLF5 promoter-luciferase reporter; inhibition, % at 5 µM; hit rate 0.23% among 290,000;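 active = inhibition above a per-plate limit of that plate's mean compound inhibition plus 3 SD, cut at about 60% in these data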;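 note: higher means less KLF5 promoter-driven luciferase light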
Gli-Sufu block: Gli-Sufu pathway antagonists, primary screen, luciferase luminescence, Sufu-KO-LIGHT cells, uHTS | Sufu-KO-LIGHT fibroblasts, Gli luciferase reporter luminescence | inhibition, % at 5 µM | hit rate 0.74% among 340,000;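 active = inhibition above about 55%, limit read from the data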
KLF5 confirm: KLF5 expression inhibitors, confirmation, DLD-1 cells, luminescence | shares compounds with KLF5 inhibitor | DLD-1 KLF5 promoter firefly luciferase reporter | inhibition, % at 4 µM | hit rate 79% among 610;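 active = inhibition above a set limit taken from the earlier primary screen, cut at about 63% in these data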
IEC-6 tox: cytotoxicity in rat IEC-6 cells, cytotoxicity control for KLF5 inhibitor project, cell-based, luminescence, triplicate | hit rate 56% among 610 | inhibition, % at 4 µM | IEC-6 rat intestinal cells, viability luminescence | shares compounds with KLF5 inhibitor; in the data active = inhibition above about 23%;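 note: cells exposed to compounds for 48 hours before viability read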
Jurkat NFkB conf: PMA/ionomycin-induced NF-kB reporter inhibitors, Jurkat retest, confirmation, T-cell NF-kB inhibitor project, cell-based, luminescence, single concentration; hit rate 27% among 2,700; Jurkat NF-kB luciferase, 16 h; inhibition, % at 4 µM; AID 435020, 2010; shares compounds with Jurkat NFkB inh;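 active = inhibition reaching about 45% at 4 µM in either replicate, limit read from the data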
697 NFkB conf: PMA/ionomycin-induced NF-kB reporter inhibitors, 697 retest, confirmation, B-cell NF-kB inhibitor project, cell-based, luminescence, single concentration; shares compounds with 697 NFkB inh; 697 B-cell NF-kB luciferase, 16 h; inhibition, % at 4 µM; hit rate 35% among 2,000; in the data active = inhibition mostly above about 28%, no sharp cut-off; inactive = mostly below about 22%
Mdm2 MdmX conf: Mdm2-MdmX complex disruptors, retested hits, confirmation, luminescence, single concentration | AID 489028, 2010 | shares compounds with Mdm2 MdmX PPI | inhibition, % at 8 µM | hit rate 55% among 10,000 | Mdm2-MdmX binding, luminescent assay; in the data active = inhibition above about 40%
FLuc counter: full-length luciferase signal inhibition, confirmation, counter-screen for Mdm2/MdmX interaction inhibitor project, cell-based, single concentration, SaOS-2 | inhibition, % at 8 µM | shares compounds with Mdm2 MdmX PPI | SaOS-2 full-length luciferase counterscreen, luminescence | hit rate 77% among 6,200 | AID 504607, 2011;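 active = mean inhibition at 8 µM reaching about 37%, which flags the compound as non-specific, limit read from the data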;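 note: p53-null SaOS-2 cells with luciferase driven by a doxycycline-inducible promoter; compound on cells about two nights before reading with doxycycline added after day one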
Gli-Sufu confirm: Gli-SUFU pathway antagonists, confirmation, single concentration, luciferase luminescence, Sufu-KO-LIGHT cells; hit rate 40% among 2,500; Gli luciferase reporter; AID 602428, 2012; inhibition, % at 5 µM; shares compounds with Gli-Sufu block;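 active = mean inhibition at 5 µM reaching about 45%, limit read from the data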
Gli cytotox: cytotoxicity in Sufu-KO-LIGHT cells, confirmation, cytotoxicity control for Gli-SUFU antagonist project, cell-based, ATP luminescence, single concentration; shares compounds with Gli-Sufu block; cytotoxicity, % at 5 µM; hit rate 32% among 2,500;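 active = mean cytotoxicity at 5 µM above about 25%, limit read from the data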;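 note: cells exposed to compound overnight for roughly 16 to 18 hours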
Wnt3a cs: Wnt3a reporter signal inhibition, confirmation, counter-screen for Gli-SUFU antagonist project, Wnt-LIGHT cells, luminescence, single concentration | inhibition, % at 6.25 µM | Wnt3a-driven luciferase reporter | shares compounds with Gli-Sufu block | hit rate 20% among 2,500;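 active = mean inhibition above about 25%, limit read from the data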
Each line names hits and unclear results; the compound was inactive in the other large screens (follow-up assays come after a bar, where shown). Only some compounds are listed: those with a hit (about 4.1% of all), similar ones and a draw of the others.

CCCC(=O)NC(c1ccc(C)cc1)c1ccc2cccnc2c1O (stereo not given)	Jurkat NFkB inh 52, Mdm2 MdmX PPI 81, KLF5 inhibitor 99, Gli-Sufu block 89 | KLF5 confirm 87 | IEC-6 tox 75 | Jurkat NFkB conf 86 | Mdm2 MdmX conf 87 | FLuc counter 53 | Gli-Sufu confirm 85 | Gli cytotox 50 | Wnt3a cs 87
Cc1ccc(NC(=O)/C(Cl)=C/c2ccccc2)cc1C	none | Jurkat NFkB conf inactive
COc1cc(-c2c(-c3cc(OC)c(OC)c(OC)c3)noc2C)ccc1F	Jurkat NFkB inh 71, Mdm2 MdmX PPI 84, KLF5 inhibitor 79 | KLF5 confirm 88 | IEC-6 tox 74 | Jurkat NFkB conf 47 | 697 NFkB conf inactive | Mdm2 MdmX conf 88 | FLuc counter 107 | Gli-Sufu confirm 67 | Gli cytotox 65 | Wnt3a cs inactive
CC(=O)NC(c1ccc2ccccc2c1)c1ccc2cccnc2c1O (stereo not given)	Jurkat NFkB inh 57, Mdm2 MdmX PPI 86, KLF5 inhibitor 77, Gli-Sufu block 92 | KLF5 confirm 87 | IEC-6 tox 79 | Jurkat NFkB conf 82 | Mdm2 MdmX conf 90 | FLuc counter inactive | Gli-Sufu confirm 83 | Gli cytotox 40 | Wnt3a cs 78
CC(=O)NC(=S)Nc1ccc(NC(=O)c2cccs2)cc1	none
CCCOc1ccc(/C=N/NC(=O)CN2CCCCC2)cc1OCC	none
Cc1ccc(CNC(=O)C2CCC(=O)N(Cc3ccccc3F)C2)s1 (stereo not given)	none
Cc1ccc(Nc2nc(-c3c(C)nc4ncccn34)cs2)cc1	Jurkat NFkB inh 68, aSyn UTR inh 84, Mdm2 MdmX PPI 74, KLF5 inhibitor 73, Gli-Sufu block 57 | KLF5 confirm 79 | IEC-6 tox 73 | Jurkat NFkB conf 49 | Mdm2 MdmX conf 84 | FLuc counter 73 | Gli-Sufu confirm 64 | Gli cytotox 62 | Wnt3a cs inactive
COc1ccc(NC(=O)CSc2cc(C(=O)c3nccn3C)c3ccccc3n2)cc1	none
CCOC(=O)N1CCN(C(=O)Cn2ccc3c(OC)cccc3c2=O)CC1	none | Gli-Sufu confirm inactive | Gli cytotox inactive | Wnt3a cs inactive
Cc1ccc(/C=C2/SC(=S)N(CCCC(=O)Nc3ccc(O)cc3)C2=O)cc1	697 NFkB inh 88, aSyn UTR inh 86, Mdm2 MdmX PPI 92, KLF5 inhibitor 67, Gli-Sufu block 62 | KLF5 confirm 107 | IEC-6 tox inactive | 697 NFkB conf 93 | Mdm2 MdmX conf 94 | FLuc counter 54 | Gli-Sufu confirm 67 | Gli cytotox 26 | Wnt3a cs 35
CCCCC(=O)NC(c1ccc(Cl)cc1)c1ccc2cccnc2c1O (stereo not given)	Jurkat NFkB inh 51, Mdm2 MdmX PPI 77, KLF5 inhibitor 84, Gli-Sufu block 89 | KLF5 confirm 88 | IEC-6 tox 66 | Jurkat NFkB conf 80 | Mdm2 MdmX conf 86 | FLuc counter inactive | Gli-Sufu confirm 88 | Gli cytotox 37 | Wnt3a cs 88
COc1ccc(C(=O)c2cc([N+](=O)[O-])ccc2N2CCOCC2)cc1	aSyn UTR inh inconclusive, KLF5 inhibitor 77 (no result: Jurkat NFkB inh, 697 NFkB inh, Mdm2 MdmX PPI) | KLF5 confirm 83 | IEC-6 tox 66 | Gli-Sufu confirm 58 | Gli cytotox 62 | Wnt3a cs inactive
Cc1c(C(=O)Nc2ccc(-c3nnc4n3CCCCC4)cc2)oc2ccc(Br)cc12	none | Gli-Sufu confirm inactive | Gli cytotox inactive | Wnt3a cs inactive
CCCC(=O)NC(c1ccc(Cl)cc1)c1ccc2cccnc2c1O (stereo not given)	Mdm2 MdmX PPI 78, KLF5 inhibitor 78, Gli-Sufu block 86 | KLF5 confirm 82 | IEC-6 tox 77 | Mdm2 MdmX conf 84 | FLuc counter 57 | Gli-Sufu confirm 82 | Gli cytotox 35 | Wnt3a cs 71
COc1ccc(-c2nsc3c(N4CCCCC4C)ncnc23)cc1 (stereo not given)	aSyn UTR inh 90, Mdm2 MdmX PPI 84, KLF5 inhibitor 76, Gli-Sufu block 81 | KLF5 confirm 92 | IEC-6 tox inactive | Mdm2 MdmX conf 91 | FLuc counter inactive | Gli-Sufu confirm 91 | Gli cytotox 47 | Wnt3a cs 105
